According to PubChem BioAssay AID2737 (National Center for Advancing Translational Sciences (NCATS), 2010):
Active and inactive are the calls of the source.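 How the source made its calls: active means compounds inhibiting cruzain with a measured inhibition constant Ki under 100 µM; inactive means the rest.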

Molecular target: Cruzipain (Trypanosoma cruzi) (UniProt P25779)
Experiment: Confirmation Competitive Binding Assay for Inhibitors of Cruzain
Settings: recombinant cruzain, Z-FR-AMC fluorogenic cleavage, Ki
Method: Cruzain is a cysteine protease from the tropical parasite Trypanosoma cruzi. This assay protocol is for follow-up Ki determination of cruzain inhibitors of interest. Cruzain inhibition was determined using a competitive binding assay. See following references for additional details: Jadhav A, et al. J Med Chem. 2010 Jan 14;53(1):37-51. Mott BT, et al. J Med Chem. 2010 Jan 14;53(1):52-60. Assay Provider: Shoichet, Brian; University of California, San Fancisco Screening Center PI: Austin, C.P. Screening Center: NIH Chemical Genomics Center [NCGC]
Cruzain activity was measured by monitoring the cleavage of the fluorogenic substrate Z-Phe-Arg-aminomethylcoumarin (Z-FR-AMC). All cruzain assays were performed in Sodium Acetate 0.1 M pH 5.5 and in the presence of 5 mM dithiothreitol (DTT). The final concentration of cruzain was 0.4 nM, and the substrate concentration was 2.5 uM (Km = 2 uM), except for Ki determination, when the Z-FR-AMC varied from 0.31 to 20 uM, in two fold increments. Assays were conducted in presence of 0.01% Triton X-100. Assays were followed for five minutes, and activity was calculated based on initial rates. […] Data was analyzed with Prism 4 (GraphPad), and Ki values were determined from Lineweaver-Burk and Dixon plots.

Cruzipain (Trypanosoma cruzi), sequence (P25779 123-467 limits assumed): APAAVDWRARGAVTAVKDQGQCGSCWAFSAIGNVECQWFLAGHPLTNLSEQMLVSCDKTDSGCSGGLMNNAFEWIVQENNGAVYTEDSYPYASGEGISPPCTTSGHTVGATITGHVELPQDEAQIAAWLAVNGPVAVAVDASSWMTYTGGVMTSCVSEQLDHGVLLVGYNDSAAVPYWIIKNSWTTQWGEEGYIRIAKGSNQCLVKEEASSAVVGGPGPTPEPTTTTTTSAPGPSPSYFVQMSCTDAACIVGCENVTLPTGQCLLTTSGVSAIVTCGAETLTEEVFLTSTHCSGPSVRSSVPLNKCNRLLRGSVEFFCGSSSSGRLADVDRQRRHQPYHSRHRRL

SMILES	Potency
O=C(COc1ccccc1Br)NCCc1nc2ccccc2[nH]1	2000 nM (active)
Cc1ccc(C)c(OCCn2c(CCNC(=O)C3CCCCC3)nc3ccccc32)c1	2000 nM (active)
